According to PubChem BioAssay AID588342 (National Center for Advancing Translational Sciences (NCATS), 2011):
Screen size: about 360,000 compounds; about 25,000 (6.9%) were called active. Not shown: some 9% with an inconclusive outcome. Only a selection was taken, and actives are over-represented in it overall. A number with no mark means an inactive call. The call rests on the fitted dose curve; in most records, active means well fitted inhibition curve with a large enough effect; inconclusive means small, poorly fitted or top-dose-only effect; inactive means flat fitted curve, though single readings scatter.

What follows are compounds tested against Luciferin 4-monooxygenase (Photinus pyralis) (UniProt P08659) (assay: qHTS profiling assay for firefly luciferase inhibitor/activator using purifed enzyme and Km concentrations of substrates (counterscreen for miR-21 project)). Conditions: purified FLuc, luminescence inhibition; series mostly up to 57.5 µM; activity change, negative = inhibition: at the top concentration.
Summary of the method: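 Biochemical qHTS of compounds, final roughly 60 µM downward over six points, against 10 nM purified firefly luciferase using Km concentrations of substrates (10 uM D-luciferin, 10 uM ATP) in Tris acetate pH 7.5 buffer; luminescence output.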
Further: nearly all actives have a fitted effect of over 55% in size.
Potency means the concentration at half of the fitted maximal effect.
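Wherever activity change, negative = inhibition is given: plate controls were vehicle for no effect and reference inhibitor for full effect.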

Sequence of Luciferin 4-monooxygenase (Photinus pyralis) (P08659 whole entry, looked up): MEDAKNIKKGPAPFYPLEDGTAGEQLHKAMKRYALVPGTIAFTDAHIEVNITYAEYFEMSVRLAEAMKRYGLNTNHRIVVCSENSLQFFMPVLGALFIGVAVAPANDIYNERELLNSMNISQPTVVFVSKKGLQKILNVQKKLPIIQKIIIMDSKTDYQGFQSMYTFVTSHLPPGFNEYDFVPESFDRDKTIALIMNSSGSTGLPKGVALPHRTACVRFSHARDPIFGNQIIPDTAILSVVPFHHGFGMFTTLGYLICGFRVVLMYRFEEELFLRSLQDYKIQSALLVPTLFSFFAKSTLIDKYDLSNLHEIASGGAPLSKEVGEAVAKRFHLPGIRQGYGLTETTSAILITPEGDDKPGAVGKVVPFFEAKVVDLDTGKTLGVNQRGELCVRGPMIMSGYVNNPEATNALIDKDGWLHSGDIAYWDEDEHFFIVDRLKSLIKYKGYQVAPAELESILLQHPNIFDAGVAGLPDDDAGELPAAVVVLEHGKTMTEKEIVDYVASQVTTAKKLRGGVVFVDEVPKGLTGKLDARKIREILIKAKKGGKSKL

Which “activity change, negative = inhibition” value does the source give for `COc1ccc(C)cc1NC(=O)c1ccc(-c2ccc(C(C)=O)cc2)o1` here?
The value was -11.1%.

`Cc1ccc(/C=C/C(=O)OCC(=O)NCc2ccc(Cl)cc2)o1` was tested. Which “activity change, negative = inhibition” value did it give?
The value was -2.85%.

`CCOC(=O)c1ccc(NC(=O)c2ncn(-c3ccccc3)n2)cc1` was tested. Which “activity change, negative = inhibition” value did it give?
Its value is -1.44%.

For `O=C(Nc1ccc(F)cc1)c1cc2c(s1)CCCC2`, which Potency is on record?
The Potency was 1.9 µM (active).

Which Potency does the source give for `CC(=O)CCC(=O)c1ccc2ccccc2c1` here?
Its Potency is 26.9 µM (active).

How did the Potency turn out when `O=C(CCCOc1ccccc1)Nc1cccc(C(=O)O)c1` was run?
The Potency was 15.1 µM (active).

How did the “activity change, negative = inhibition” value turn out when `CCc1ccccc1NC(=O)c1ccc2snnc2c1` was run?
Its value is -1.29%.

How did the “activity change, negative = inhibition” value turn out when `COC(=O)c1cn(CC(=O)NCc2cccs2)c2ccccc12` was run?
The value was -12.6%.

`COc1ccc(/C=C/CN2CCN(Cc3ccc(C)cc3)C(CCO)C2)cc1` (stereo unspecified) was tested. Which “activity change, negative = inhibition” value did it give?
The value was -3.37%.

For `O=C(Nc1ncccc1O)c1ccc(C(=O)c2ccccc2)cc1`, which Potency is on record?
Its Potency is 26.9 µM (active).

`CCn1cc(C(=O)OCC(=O)Nc2cc(C)cc(C)c2)c(=O)c2ccc(C)nc21` was tested. Which “activity change, negative = inhibition” value did it give?
The value was -2.09%.

For `CCCN(C(=O)Cn1cc(S(=O)(=O)N2CCN(c3ccccc3F)CC2)c2ccccc2c1=O)c1cccc(C)c1`, which “activity change, negative = inhibition” value is on record?
Its value is 0.802%.

For `O=C(COc1ccccc1Cl)N1CCCCCCC1`, which “activity change, negative = inhibition” value is on record?
The value was 3.49%.

Which “activity change, negative = inhibition” value does the source give for `Cc1sc2ncn(CC(=O)NCCCC(=O)N(C)Cc3ccccc3)c(=O)c2c1C` here?
The value was 1.87%.

Which “activity change, negative = inhibition” value does the source give for `Cc1c(Cl)cccc1NC(=O)N1CCN(C(=O)c2nsc3ccccc23)CC1` here?
Its value is 1.68%.

Which “activity change, negative = inhibition” value does the source give for `COc1ccc(/C=C2\SC(=N)N(c3ccc(F)cc3)C2=O)cc1` here?
Its value is -0.0275%.

Which “activity change, negative = inhibition” value does the source give for `CCC(C(=O)OC)n1cnc2c(oc3ccccc32)c1=O` (stereo unspecified) here?
Its value is -18%.

How did the Potency turn out when `Cc1cnc(NC(=O)c2ccccn2)s1` was run?
Its Potency is 2.69 µM (active).

`CC(C)Cn1c(-c2ccc(S(=O)(=O)N3CCOCC3)cc2)csc1=Nc1cc(Cl)ccc1Cl` was tested. Which “activity change, negative = inhibition” value did it give?
The value was 2.36%.

With `O=S(=O)(/C=C/c1ccccc1)N1CCNCC1` as the compound, how does the “activity change, negative = inhibition” value read?
Its value is 0.651%.

Which “activity change, negative = inhibition” value does the source give for `CC(OC(=O)/C=C/c1ccccc1)C(=O)NC1CCCCC1C` (stereo unspecified) here?
The value was 3.73%.

Which “activity change, negative = inhibition” value does the source give for `Cc1nc(NC2=NC(C(=O)Nc3ccc(Cl)cc3)CC(=O)N2)nc2ccccc12` (stereo unspecified) here?
The value was 0.404%.

With `O=C(O)Cc1ccc(NC(=O)c2cccs2)cc1` as the compound, how does the Potency read?
Its Potency is 12 µM (active).

Which “activity change, negative = inhibition” value does the source give for `Cc1cccc(NC(c2cccc(F)c2)c2ccc3ccc(C)nc3c2O)n1` (stereo unspecified) here?
The value was -0.966%.

With `CC(=O)c1ccc(NC(=O)Cn2c(=O)oc3ccccc32)cc1` as the compound, how does the “activity change, negative = inhibition” value read?
The value was -1.43%.

Which “activity change, negative = inhibition” value does the source give for `Cc1cccc(CSc2nnc(C)c(=O)n2N)c1` here?
The value was 5.06%.

For `O=C(Nc1ccc(S(=O)(=O)Nc2nccs2)cc1)c1cc(-c2ccncc2)nc2ccccc12`, which “activity change, negative = inhibition” value is on record?
The value was -10.6%.

With `O=C(CSc1nccn1C1CCCC1)Nc1cc(C(F)(F)F)ccc1Cl` as the compound, how does the “activity change, negative = inhibition” value read?
Its value is 0.704%.

`COC(=O)c1cc(NC(=O)c2sc3ccccc3c2Cl)cc(C(=O)OC)c1` was tested. Which “activity change, negative = inhibition” value did it give?
Its value is 5.83%.

How did the Potency turn out when `COCCNC(=O)c1ccccc1-c1nc(-c2ccccc2Cl)no1` was run?
The Potency was 12 µM (active).

With `CCC(=O)c1ccc(OCC(=O)N(CC)CC2COc3ccccc3O2)cc1` (stereo unspecified) as the compound, how does the “activity change, negative = inhibition” value read?
The value was 11.9%.

Which “activity change, negative = inhibition” value does the source give for `CCOc1cccc(NC(=O)c2ccc(F)c(S(=O)(=O)N(CC)c3cccc(C)c3)c2)c1` here?
The value was -8.56%.

`Cc1cc(Cl)c2oc(C(=O)N3CCC(O)(c4ccccc4)CC3)c(C)c2c1` was tested. Which “activity change, negative = inhibition” value did it give?
Its value is 1.22%.

With `O=C(CN1CCCCCC1)NCCN1C(=O)S/C(=C\c2ccccc2Cl)C1=O` as the compound, how does the “activity change, negative = inhibition” value read?
Its value is -7.09%.

For `Cc1sc2ncnc(N3CCC(C(=O)Nc4ccc(F)cc4Cl)CC3)c2c1C`, which “activity change, negative = inhibition” value is on record?
The value was 1.82%.

For `CCOc1cccc(CNC(=O)c2ccc(N3CCCC3)c(NC(=O)Nc3ccccc3CC)c2)c1`, which “activity change, negative = inhibition” value is on record?
Its value is 0.552%.

`COc1ccc(C(=O)Nc2ccc(C(=O)NCC3CCCO3)cc2)c(OC)c1OC` (stereo unspecified) was tested. Which “activity change, negative = inhibition” value did it give?
Its value is -1.51%.

`O=C(N/N=C/c1ccc([N+](=O)[O-])o1)c1cn(-c2ccccc2)nc1-c1ccc(F)cc1` was tested. Which “activity change, negative = inhibition” value did it give?
The value was -9.76%.

Which “activity change, negative = inhibition” value does the source give for `CCOC(=O)C1CCCN(S(=O)(=O)c2cc(-c3cc(C)no3)ccc2OC)C1` (stereo unspecified) here?
Its value is 5%.

How did the Potency turn out when `CCCCCc1ccc(-c2ccc(OCC)cc2)nc1` was run?
The Potency was 10.7 µM (active).

For `O=C(Nc1ccccc1Cl)N1CCC(CN2CCCCC2)CC1`, which “activity change, negative = inhibition” value is on record?
The value was -3.25%.

How did the “activity change, negative = inhibition” value turn out when `CCCN(CC(=O)NC(=O)NC1CCCCC1)CC(=O)Nc1cc(Cl)ccc1Cl` was run?
The value was -0.397%.

`CCN(CC)CCCNC(=O)COc1ccc2oc3c(c2c1)CCCC3` was tested. Which “activity change, negative = inhibition” value did it give?
The value was -2.85%.

With `COc1ccccc1CNC(=O)C(=O)NCC(c1cccs1)S(=O)(=O)c1cccs1` (stereo unspecified) as the compound, how does the “activity change, negative = inhibition” value read?
Its value is -10.2%.

With `COc1ccc(S(=O)(=O)N2CCOCC2)cc1NC(=O)Cc1c(F)cccc1Cl` as the compound, how does the “activity change, negative = inhibition” value read?
Its value is 4.57%.

How did the “activity change, negative = inhibition” value turn out when `CCOc1ccc(NC(=O)N(CCC(C)C)C(C)c2ccco2)cc1` (stereo unspecified) was run?
Its value is -12.2%.

For `Cc1ccc(-n2ncc3c(Nc4cccc(C(=O)O)c4)ncnc32)cc1`, which Potency is on record?
The Potency was 0.953 µM (active).

For `O=C(NCCS(=O)(=O)NCc1ccc(F)cc1)c1ccccc1`, which “activity change, negative = inhibition” value is on record?
Its value is 4.95%.

How did the “activity change, negative = inhibition” value turn out when `O=C(COC(=O)Cn1[nH]c(=O)c2ccccc2c1=O)Nc1ncc(Cl)cc1Cl` was run?
Its value is -0.206%.

With `Cc1cc(C)nc(N/N=C/c2ccncc2)n1` as the compound, how does the “activity change, negative = inhibition” value read?
The value was 4.25%.

With `COc1cc(C(=O)OCC(=O)NC23CC4CC(CC(C4)C2)C3)cc(OC)c1OC` as the compound, how does the “activity change, negative = inhibition” value read?
Its value is -0.412%.

For `CN(C(=O)CSc1nnc(-c2ccc3c(c2)OCO3)o1)C1CCS(=O)(=O)C1` (stereo unspecified), which “activity change, negative = inhibition” value is on record?
Its value is -0.842%.

`O=C(COC(=O)c1ccccc1C(=O)c1ccccc1)c1ccco1` was tested. Which “activity change, negative = inhibition” value did it give?
Its value is 1.88%.

For `CCN(C(=O)CSc1nnc(-c2ccc(OC(F)F)cc2)n1N)C1CCS(=O)(=O)C1` (stereo unspecified), which “activity change, negative = inhibition” value is on record?
The value was -1.63%.

For `Cc1cccc(NC(=O)CSc2nc3c([nH]c4ccccc43)c(=O)n2-c2cc(C)cc(C)c2)c1`, which “activity change, negative = inhibition” value is on record?
Its value is 3.56%.

With `COc1ccc(-c2noc(CCCC(=O)NC3CCCC3)n2)cc1OC` as the compound, how does the “activity change, negative = inhibition” value read?
The value was 1.08%.

Which “activity change, negative = inhibition” value does the source give for `COc1ccc(NC(=O)c2sc(N3CCOCC3)nc2-c2ccccc2)c(OC)c1` here?
The value was -2.03%.

`Oc1ccc(/C=N/Nc2nc(-c3ccccc3F)nc3ccccc23)c(O)c1` was tested. Which Potency did it give?
Its Potency is 10.7 µM (active).

Which Potency does the source give for `CCc1ccc2oc(-c3ccc(N)cc3)nc2c1` here?
The Potency was 0.19 µM (active).

With `CCC(=O)N1c2ccccc2CC1C(=O)N1CCN(c2ccccc2)CC1` (stereo unspecified) as the compound, how does the “activity change, negative = inhibition” value read?
Its value is 2.76%.

For `COc1ccc(NC(=O)COC(=O)c2n[nH]c3ccccc23)c(OC)c1`, which “activity change, negative = inhibition” value is on record?
The value was -1.44%.

Which “activity change, negative = inhibition” value does the source give for `CCN(CC)CCNC(=O)CN1N=C(c2ccc(OC)cc2)CCC1=O` here?
Its value is 3.09%.

For `Cc1cc(NC(=O)c2ccc(F)cc2)ccc1NC(=O)c1ccco1`, which Potency is on record?
The Potency was 16.9 µM (active).

How did the “activity change, negative = inhibition” value turn out when `C/C(=C/c1ccccc1)C(=O)N1CCN(c2ccccc2)CC1` was run?
The value was -12.4%.

For `COc1cc(OC)cc(C(=O)NCCc2csc3nc(-c4ccccc4F)nn23)c1`, which “activity change, negative = inhibition” value is on record?
The value was -7.94%.

Which Potency does the source give for `COc1ccc(NC(=O)CN(C)C(=O)c2cc(-c3ccc(C)o3)nc3ccccc23)cc1` here?
The Potency was 3.38 µM (active).
